{"source": "PubChem BioAssay (EPA / NIEHS)", "note": "The source holds several records for some structures; these can differ, active in one and inactive in another. The source made the active and inactive calls. The calls were made as follows: active = hit-call score of the fitted dose curve at least 0.9, where 1 is the maximum; inactive = score below 0.9.", "data": [{"read-out": "Monocyte Chemoattractant Protein-1 (MCP1), CCL2 (gene 6347)", "assay": "BSK_4H_MCP1: BioMAP Diversity Plus: 4H Assay for Monocyte Chemoattractant Protein-1 (MCP1) Biomarker Activity (AID 2283018)", "conditions": "primary human endothelial cells (HUVEC); actives raise or lower the signal", "protocol": "BSK_4H is a cell-based, multiplexed-readout assay that uses umbilical vein endothelium, a human vascular primary cell, with measurements taken at 24 hours after chemical dosing in a 96-well plate.BSK_4H_MCP1 is an assay component measured in the BSK_4H assay. It measures MCP-1 antibody related to regulation of gene expression using ELISA technology.Data from the assay component BSK_4H_MCP1 was analyzed into 1 assay endpoint. This assay endpoint, BSK_4H_MCP1, was analyzed with bidirectional fitting relative to DMSO as the negative control and baseline of activity. Using a type of binding reporter, gain or loss-of-signal activity can be used to understand changes in the signaling as they relate to the gene CCL2. Furthermore, this assay endpoint can be referred to as a primary readout, because this assay has produced multiple assay endpoints where this one serves a signaling function. To generalize the intended target to other relatable targets, this assay endpoint is annotated to the cytokine intended target family, where the subfamily is chemotactic factor.\nThe levels of cell surface (or secreted, indicated by the prefix \"s\") biomarker endpoints were measured by ELISA. Overt cytotoxicity to cells in confluent adherent cultures (all systems other than the BT system) was assessed by measuring total protein levels using sulforhodamine B (SRB) staining in parallel cultures at the time of biomarker measurements, indicated as SRB endpoints. For proliferation assays for adherent cell types, individual cell types are cultured at sub-confluence and relative cell numbers quantified by SRB staining at time points optimized for each system (48 h: 3C and CASM3C systems; 72 h: BT and HDF3CGF systems; 96 h: SAg system). SRB was performed by staining cells with 0.1% SRB after fixation with 10% TCA and reading wells at 560 nm.Viability and proliferation of PBMC (T cells) was quantified by Alamar Blue reduction for the SAg and BT systems. For PBMC viability (referred to as PBMC Cytotoxicity within the assay endpoint names), cells were plated (75,000/well in a 96-well plate) and then chemical samples added for 1 h before addition of activators, SEB and TSST-1 (20 ng/mL final concentration each). Cells were incubated for 90 h. Then, Alamar Blue (20 uL/well) (Invitrogen, Cat DAL1100) was added for 6 h, and the plates were read with a fluorescence microplate reader at 546/580 nm (excitation/emission). For PBMC proliferation, cells were plated and activated as above but incubated for only 16 h prior to addition of Alamar Blue. Plates were read after 6 h.", "values": [{"smiles": "NC(=S)Nc1ccccc1", "outcome": "inactive"}, {"smiles": "CC12CC1(C)C(=O)N(c1cc(Cl)cc(Cl)c1)C2=O", "note": "(stereo not given)", "outcome": "inactive"}, {"smiles": "CCC(=O)C(CC(C)N(C)C)(c1ccccc1)c1ccccc1", "note": "(stereo not given)", "outcome": "inactive"}, {"smiles": "CCCCCCCCc1ccc(O)cc1", "AC50": "20.1 µM (active)"}, {"smiles": "CC(=O)OC(c1ccccc1)C(Cl)(Cl)Cl", "note": "(stereo not given)", "outcome": "inactive"}, {"smiles": "CCOC(=O)/C=C(C)/C=C/C[C@@H](C)CCCC(C)C", "AC50": "29.4 µM (active)"}, {"smiles": "CCCCCCCCC(=O)NCc1ccc(O)c(OC)c1", "AC50": "3.97 µM (active)"}, {"smiles": "COC[C@H](C)N(C(=O)CCl)c1c(C)csc1C", "outcome": "inactive"}, {"smiles": "CC(C)CCCCCCOC(=O)c1ccccc1C(=O)OCCCCCCC(C)C", "outcome": "inactive"}, {"smiles": "CN(C)N=O", "outcome": "inactive"}, {"smiles": "COP(=S)(OC)Oc1ccc(Sc2ccc(OP(=S)(OC)OC)cc2)cc1", "AC50": "11.8 µM (active)"}, {"smiles": "O=C(O)C(F)(F)C(F)(F)C(F)(F)C(F)(F)C(F)(F)C(F)(F)C(F)(F)C(F)(F)C(F)(F)C(F)(F)F", "AC50": "32.3 µM (active)", "outcome": "inactive"}, {"smiles": "Oc1cccc2cccnc12", "outcome": "inactive"}, {"smiles": "BrCCBr", "outcome": "inactive"}, {"smiles": "COC(=O)Cc1ccccc1", "outcome": "inactive"}, {"smiles": "CCOP(=S)(OCC)Oc1ccc(S(C)=O)cc1", "note": "(stereo not given)", "outcome": "inactive"}, {"smiles": "Oc1ccc(-c2ccccc2)cc1", "outcome": "inactive"}, {"smiles": "CC(C)c1ccc(CO)cc1", "outcome": "inactive"}, {"smiles": "C[C@@H]1C[C@@H]([C@H](O)CC2CC(=O)NC(=O)C2)C(=O)[C@@H](C)C1", "AC50": "4.06 µM (active)"}, {"smiles": "Cc1ccccc1N", "outcome": "inactive"}, {"smiles": "COC(=O)c1sccc1S(=O)(=O)NC(=O)Nc1nc(C)nc(OC)n1", "outcome": "inactive"}, {"smiles": "CC(C)(C)c1cc(O)ccc1O", "outcome": "inactive"}, {"smiles": "OCc1ccco1", "outcome": "inactive"}, {"smiles": "COP(=S)(OC)Oc1cc(Cl)c(Cl)cc1Cl", "outcome": "inactive"}, {"smiles": "ClC1=C(Cl)[C@]2(Cl)[C@H]3[C@H]([C@H]4C=C[C@H]3C4)[C@@]1(Cl)C2(Cl)Cl", "AC50": "0.748 µM (active)"}, {"smiles": "O=C(O)CCC(F)(C(F)(F)F)C(F)(F)F", "outcome": "inactive"}, {"smiles": "COP(=S)(OC)Oc1c(Cl)cc(C)cc1Cl", "AC50": "3.97 µM (active)"}, {"smiles": "C[C@]12CCC(=O)C[C@@H]1CC[C@@H]1[C@@H]2CC[C@]2(C)[C@@H](O)CC[C@@H]12", "outcome": "inactive"}, {"smiles": "COP(=S)(OC)Oc1ccc(S(=O)(=O)N(C)C)cc1", "outcome": "inactive"}, {"smiles": "COc1cc(OC)nc(NC(=O)NS(=O)(=O)c2ncccc2C(=O)N(C)C)n1", "outcome": "inactive"}, {"smiles": "CCOP(=S)(OCC)Oc1nc(Cl)c(Cl)cc1Cl", "AC50": "20 µM (active)"}, {"smiles": "O=[N+]([O-])c1ccc2c3c(cccc13)CC2", "outcome": "inactive"}, {"smiles": "O=C(OC1CCCCC1)c1ccccc1C(=O)OC1CCCCC1", "AC50": "8.94 µM (active)"}, {"smiles": "Oc1c(I)cc(I)cc1I", "AC50": "20 µM (active)"}, {"smiles": "C=C(C)C(=O)[O][Sn]([CH2]CCC)([CH2]CCC)[CH2]CCC", "AC50": "0.663 µM (active)"}, {"smiles": "Nc1ccc(-c2ccc(N)c(Cl)c2)cc1Cl", "outcome": "inactive"}, {"smiles": "O=C(Nc1ccc2[nH]ccc2c1)c1cc2cc(F)ccc2n1Cc1cccc(F)c1", "AC50": "5.82 µM (active)"}, {"smiles": "CC(=O)C(Cl)C(=O)N(C)C", "note": "(stereo not given)", "AC50": "20 µM (active)"}, {"smiles": "Nc1cccc2ccccc12", "outcome": "inactive"}]}]}
